The campaign covered roughly 390,000 compounds. About 55 (0.01%) were called active. Calls come from the whole dose curve; as a rule, active = well fitted inhibition curve with a large enough effect; inconclusive = small, poorly fitted or top-dose-only effect; inactive = no such curve, though single readings can be large or run the other way. The list is a sample of the results.
Biological target: Thioredoxin reductase 1, cytoplasmic (Rattus norvegicus) (UniProt O89049)
Assay: qHTS Assay for Substrates of Mammalian Selenoprotein Thioredoxin Reductase 1 (TrxR1): qHTS; note: nearly all actives have a fitted effect of over 50% in size
Conditions: purified TrxR1 substrate turnover, NADPH consumption readout; series mostly up to 114 µM; activity change, negative = substrate turnover: at the top concentration
Source text: The selenoprotein thioredoxin reductase (TrxR; EC 1.8.1.9) is a FAD containing homodimeric pyridine nucleotide-disulfide oxidoreductase with many cellular roles. Together with NADPH and its prime substrate thioredoxin (Trx), the enzyme forms the core of the Trx system. The mammalian Trx system exerts a wide spectrum of functions including redox regulation, antioxidant defense, regulation of transcription factors as well as support of cell growth and replication. Many of these functions involve the reduction of Trx, which may subsequently reduce a number of different substrates including ribonucleotide reductase, peroxiredoxins or NFkB. Mammalian TrxR itself also has a broad substrate specificity, reducing both protein and non-protein substrates, including low molecular weight compounds such as dehydroascorbate, lipoic acid, ubiquinone, and juglone. In addition, several drugs in clinical use for anticancer treatment are indeed known to target TrxR1.
This BioAssay is a validation of an NADPH fluorescence-based, dual-purpose qHTS rTrxR1 assay designed to find potential inhibitors and substrates of rTrxR1. For this particular BioAssay, actives are potential substrate. See related BioAssay for inhibition data deposition.
NIH Molecular Libraries Probe Production Network [MLPCN]
NIH Chemical Genomics Center [NCGC]
Assay Provider: Elias Arner, Karolinska Institute
Assay protocol: 2 uL of reagents (buffer in column 4 as negative control and 90 nM rTrxR1 in columns 1-3 and 5-48) were dispensed into Greiner black solid-bottom 1,536-well assay plates, followed by 1 uL of NADPH (400 uM final concentration) to each well. The plates were centrifuged at 1000 rpm for 15 seconds and subsequently incubated for 5 min at room temperature (~22 deg C) to allow for rTrxR1 reduction. Compounds (23 nL) were then transferred via Kalypsys pin tool equipped with 1536-pin array (10 nL slotted pins, V&P Scientific, San Diego, CA). In addition, a duplicate 2-fold serial dilution of the control compounds auranofin, a known gold-based TrxR1 inhibitor, and juglone (5-hydroxy-1,4-naphthoquinone), a natural TrxR1 substrate, were pin-transferred to columns 2 and 3, respectively. After incubation for 15 min at room temperature (~22 deg C), 1 uL of selenite (400 uM final concentration) were dispensed to each well. The plate was immediately transferred to a ViewLux high-throughput CCD imager (PerkinElmer), wherein kinetic measurements of NADPH fluorescence (Ex 340 nm, Em 450 nm) were acquired (8 minute kinetic read, see Table 1). Read 1 was utilized to assess the capacity of a compound to serve as an rTrxR1 substrate, i.e. a decrease in NADPH fluorescence compared to the no-compound background is an indication of a substrate behavior for that particular compound. For inhibitory activity of a compound, delta values, computed as the difference in fluorescence intensity between the first and last reads of an 8-minute time kinetic window, were used. All reagents were diluted in an assay buffer consisting of 50 mM Tris-HCl, pH 7.5, 2 mM EDTA, and 0.01% Tween-20.
Throughout the screen, reagent bottle and all liquid lines were made light-tight to minimize reagent degradation. All screening operations were performed on a fully integrated robotic system (Kalypsys, San Diego, CA) containing one RX-130 and two RX-90 anthropomorphic robotic arms (Staubli, Duncan, SC). Library plates were screened starting from the lowest and proceeding to the highest concentration, and a 'double-pinning' step of the highest concentration was required to access higher concentrations of compounds. Vehicle-only plates, with DMSO being pin-transferred to the columns 5-48, were inserted uniformly at the beginning and the end of each library in order to monitor and record any shifts in the background, which can be affected by reagent dispensers or loss in enzyme activity over time. […]
% is set by controls: 0 for no effect and ±100 for the full control effect.

Thioredoxin reductase 1, cytoplasmic (Rattus norvegicus), sequence (O89049 whole entry, looked up): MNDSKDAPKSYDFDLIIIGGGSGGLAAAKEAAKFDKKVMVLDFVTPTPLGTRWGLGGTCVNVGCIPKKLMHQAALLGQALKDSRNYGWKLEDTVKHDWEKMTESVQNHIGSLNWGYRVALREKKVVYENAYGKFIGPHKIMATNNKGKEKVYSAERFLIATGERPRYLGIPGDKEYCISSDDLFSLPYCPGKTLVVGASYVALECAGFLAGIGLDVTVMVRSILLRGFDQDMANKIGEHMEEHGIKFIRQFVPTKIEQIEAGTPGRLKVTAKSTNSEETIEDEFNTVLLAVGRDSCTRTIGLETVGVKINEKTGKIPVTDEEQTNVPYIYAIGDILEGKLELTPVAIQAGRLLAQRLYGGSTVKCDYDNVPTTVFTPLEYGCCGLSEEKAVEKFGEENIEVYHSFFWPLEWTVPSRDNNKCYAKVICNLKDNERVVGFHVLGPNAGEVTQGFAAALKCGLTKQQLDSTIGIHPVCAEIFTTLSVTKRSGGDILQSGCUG

Activity change, negative = substrate turnover, inactive:
CC(C)(C)C1CCC(NC(=O)c2cnn3c2NC(=C2CC2)C=C3C(F)F)CC1 (centres undefined) 3.26%
O=[N+]([O-])c1ccc(S(=O)(=O)N2CCN(c3nc(-c4ccccc4)nc4ccccc34)CC2)cc1 -1.75%
Cc1cccc(-n2ccnc2SCC(=O)Nc2cc(C(F)(F)F)ccc2Cl)c1 -2.94% [at 57.1 µM]
CN1CCN(/[N+]([O-])=N/Oc2ccc([N+](=O)[O-])cc2[N+](=O)[O-])CC1 -6.58%
COc1cc2nc(N3CCCN(C)CC3)nc(NC(C)C)c2cc1OC 31.6%
CN(N=O)c1ccc(C=C2c3ccccc3-c3ccccc32)cc1 -1.85%
COc1ccc(-c2nc(=N)sn2-c2ccccc2)cc1 -8.32%
CN(C)c1ccc(/C=C/c2c3ccccc3nc3ccccc23)cc1 6.6%
CN(C)c1cc2c(Nc3ccc4c(cnn4Cc4ccccc4)c3)ncnc2cn1 -3.11% [at 57.1 µM]
CC(C)(C)n1ncc2c(=O)n(Cc3ccc(C(=O)c4ccccc4)cc3)cnc21 -4.32%
CC(C)(C)OC(=O)N(Cc1ccco1)S(=O)(=O)c1ccccc1Br -4.16%
CC(=O)c1ccc[n+](C(C)CCC(C)[n+]2cccc(C(C)=O)c2)c1 (centres undefined) 4.01% [at 0.0914 µM]
CCOc1ccc(CCNC(=O)c2csc3c2CCCCC3)cc1 -1.88%
CN(C(=N)N)c1ccc(/C=C2\C=Cc3ccccc32)cc1 -3.13%
Cc1cccc(-n2ncc(C(=O)N3CCc4ccccc4C3)c2C2CCN(C(=O)OC(C)(C)C)CC2)c1 -7.64%
Cc1cccc(NC(=O)CSc2nc3c(oc4ccccc43)c(=O)n2-c2ccc(F)cc2)c1 -1.84%
COc1cc(CNCCSc2nnnn2C)ccc1OCc1c(F)cccc1Cl 7.47% [at 11.4 µM]
CC1(C)Cc2ccccc2-c2c[nH]c(=O)n21 -0.238%
O=C(c1ccc2c(=O)n(Cc3ccco3)c(=S)[nH]c2c1)N1CCCC1 4.46%
N#Cc1ccc[n+](CC(=O)c2ccc(F)cc2)c1 1.15%
Nc1ncnc2nnsc12 7.52% [at 0.0914 µM]
Oc1ccc(Br)cc1C1C=C(c2ccc3c(c2)OCO3)NC(c2ccc(Cl)cc2)N1 (centres undefined) 6.51% [at 0.0914 µM]
COc1cc(CN(CC2CCCO2)C(=O)c2ccccc2F)cc(OC)c1OC (centres undefined) -0.795%
ClC/C=C/C[n+]1ccccc1Cl -8.25%
CCOC(=O)c1c(C)oc2ccc(N(C(=O)c3ccncc3)S(=O)(=O)c3ccc(CC)cc3)cc12 -5.68%
CCCCC(CCCC)c1ccc(C=Nc2ccc(/C=C/c3ccnc4ccccc34)cc2)cc1 -9.78%
COc1cc(OC)c(/C=C/c2ccnc3ccccc23)c(OC)c1 -0.93%
CCOC(=O)c1cccc(NC(=O)c2cc(S(=O)(=O)N3CCCC(C)C3)cn2C)c1 (centres undefined) 2.95% [at 57.1 µM]
O=C(Nc1ccccc1)c1ccccc1OCc1ccccc1 -1.98%

From PubChem BioAssay AID588456 (National Center for Advancing Translational Sciences (NCATS), 2011)
